Akt phos inh – blocks phosphorylation of Akt | Neuro2A IGF-stimulated pAkt S473 HTRF, 20 min; stronger effect = lower value | activity change, % for hits at 50 µM | actives 0.32% (n = 360,000); in the data active = activity change below about -80%; inconclusive = mostly about -51% to -80%
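Neuro2A cells in DMEM with 0.5% FBS, overnight at 37 deg C, given compound at single 50 µM final, then IGF (6 nM final) for 20 min at 37 deg C. Lysed; phospho-Akt Ser473 by HTRF after 24 h, 665/615 ratio.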
aSyn yeast inh – alpha-synuclein toxicity inhibition in yeast. Yeast expressing alpha-synuclein, growth rescue, BacTiter-Glo, 24 h. Potency, µM (doses to about 46.1 µM), most hits filed as activators. actives 0.14% (n = 370,000). AID 652106; note: nearly all actives have a fitted effect of over 65% in size
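Screening used galactose-induced yeast with toxic alpha-synuclein levels, exposed to compound for 24 hr at 30 deg C. Cell growth, read with BacTiter-Glo luminescence, gave the measured signal.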
TDP43 rescue – inhibitors of TDP-43 toxicity in yeast; TDP-43 expressing yeast growth rescue, BacTiter-Glo, 24 h; Potency, µM (top dose mostly 46.1 µM), most hits filed as activators; actives 1.8% (n = 410,000); note: nearly all actives have a fitted effect of over 50% in size
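Yeast expressing TDP-43 (pregrown in raffinose, seeded at OD600=0.02 in galactose medium) exposed to compounds 24 hr at 30 deg C. Growth read by BacTiter-Glo luminescence; rescue of toxicity appears as increased signal.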
Abeta rescue – A-beta toxicity reversal in yeast. yeast expressing A-beta42, growth rescue, OD600, 48 h; response scale: 0% DMSO, 100% iron-clioquinol control. Potency, µM (highest dose often 46.1 µM), actives largely listed as activators. actives 0.063% (n = 410,000). AID 1347071; note: nearly all actives have a fitted effect of over 55% in size
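Growth rescue measured by 600 nm absorbance after 48 h yeast culture at 30 C with compound. Values normalized between DMSO and an equimolar ferric chloride plus clioquinol control.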
FUS yeast rescue – suppressors of FUS proteinopathy in yeast; AID 1347120; Potency, µM (doses to about 76.6 µM), hits mostly activators; actives 0.24% (n = 390,000); S. cerevisiae FUS-expressing, growth rescue, OD600, 24 h; note: nearly all actives have a fitted effect of over 55% in size
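FUS-expressing yeast, raffinose-pregrown, induced in 2% galactose minimal medium at OD 0.005; compounds in a dilution series, 24hr at 30C. Growth restoration read as absorbance at 600 nm. CP55940 positive control, DMSO negative.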
Each line names hits and unclear results; the compound was inactive in the other large screens. Sampled rows, rich in hits. Any-hit rate of the full collection: about 2.3%. Unless noted, calls come from the whole dose curve; as a rule, active = well fitted curve in the direction sought with a large enough effect; inconclusive = small, poorly fitted or top-dose-only effect, or another doubt; inactive = no such curve, though single readings can be large; an effect the other way counts as inactive or inconclusive.

Cc1ccc(NC(=O)CN2C=NS(=O)(=O)c3ccccc32)cc1	none (no result: Akt phos inh, aSyn yeast inh)
Fc1ccc(Br)cc1C1C=C(c2cccnc2)Nc2ncnn21 (configuration not stated)	TDP43 rescue 25µM
O=C(Cn1c(=O)oc2cc(S(=O)(=O)NC3CCCC3)ccc21)Nc1ccc(F)c(F)c1	none (no result: Akt phos inh, aSyn yeast inh)
Cc1ccc(NC(=O)N2CCCC2C(=O)NCCc2ccccc2)cc1 (configuration not stated)	Akt phos inh -121%
COc1ccc(Nc2nc3c(S(=O)(=O)c4ccc(Br)cc4)nnn3c3ccsc23)c(OC)c1	none (no result: Akt phos inh, aSyn yeast inh)
CCC(=O)Nc1cccc(-c2nc3ncccc3o2)c1C	none
CCOc1c(CC2C(=O)Nc3ccc(Br)cc32)cccc1OC (configuration not stated)	none (no result: Akt phos inh, aSyn yeast inh)
Cc1ccn2c(=O)cc(CSc3nnc(NC(=O)c4ccccc4Cl)s3)nc2c1	none (no result: Akt phos inh, aSyn yeast inh)
Cc1ccc(-n2cc(-c3ccccc3)c3c(NC4CCCC4)ncnc32)cc1	TDP43 rescue 35.5µM (no result: Akt phos inh, aSyn yeast inh)
COCCn1c(C)cc(C(=O)CSc2nnc(-c3cccnc3)n2-c2ccccc2F)c1C	FUS yeast rescue 20µM (no result: Akt phos inh, aSyn yeast inh)
CC1CCN(C(c2ccccc2)c2sc3nc(-c4ccco4)nn3c2O)CC1 (configuration not stated)	none (no result: Akt phos inh, aSyn yeast inh)
CC(=O)N1CC2(CC(c3ccccc3C(F)(F)F)=NO2)CN1c1ccc(Cl)cc1 (configuration not stated)	aSyn yeast inh 13µM, FUS yeast rescue inconclusive
Cc1cc(NC(=O)CSc2nc3c(c(-c4cccnc4)c2C#N)CCC3)no1	Akt phos inh -102.2%
COc1ccc(-c2nc3scc(CCNS(=O)(=O)c4ccc5c(c4)OCCO5)n3n2)cc1	none (no result: Akt phos inh, aSyn yeast inh)
Cc1cc(C)cc(-n2ccnc2SCC(=O)Nc2ccc3c(c2)OCO3)c1	none (no result: Akt phos inh)
COc1ccccc1S(=O)(=O)Cc1ccc(C(=O)N2CCN(c3cccc(Cl)c3)CC2)o1	none
CCOC(=O)c1c(NC(=O)COC(=O)c2cccc([N+](=O)[O-])c2)sc(C(=O)N(C)C)c1C	Abeta rescue 13µM
CCOC(=O)C1=CCN(S(=O)(=O)c2cccc(Cl)c2)C1c1ccc(C)cc1 (configuration not stated)	aSyn yeast inh inconclusive, TDP43 rescue inconclusive
CC1(C)CC2CC(C)(CN2C(=O)COC(=O)c2ccc(O)cc2O)C1 (configuration not stated)	Abeta rescue 10µM
COc1cc(C2C(C#N)=C(N)Oc3c2ccc2ccccc32)ccc1OCC(=O)Nc1ccccc1C (configuration not stated)	Akt phos inh -104%, FUS yeast rescue inconclusive
COc1ccc(/C(N)=N/OC(=O)c2cccs2)cc1	TDP43 rescue 16µM
CCn1ccc2c(OCC(=O)Nc3ccccc3C)cccc2c1=O	TDP43 rescue 13µM (no result: Akt phos inh, aSyn yeast inh)
O=C(COc1ccc2c(c1)CCC2)NCc1ccc(Cl)cc1	aSyn yeast inh inconclusive, TDP43 rescue inconclusive
COC1=C(Nc2ccc(OC)cc2)C(=O)c2ccccc2C1=O	TDP43 rescue 18µM
CCc1nn2c(=O)cc(COC(=O)Cc3ccccc3)nc2s1	none (no result: Akt phos inh, aSyn yeast inh)
Cc1ccc(NC(=O)COC(=O)c2c(-c3ccccc3)noc2C)cc1	none
Cc1ccc(CCNC(=O)c2ccc(CSCc3ccccc3Cl)o2)cc1	none (no result: Akt phos inh, aSyn yeast inh)
CCOC(=O)Nc1ccc([N+](=O)[O-])cc1OC	none
Cc1nc2cc(C(=O)NCCC3=CCCCC3)ccc2n1-c1ccc(Br)cc1	TDP43 rescue inconclusive, FUS yeast rescue 25.1µM (no result: Akt phos inh, aSyn yeast inh)
Nc1c(-c2ccccc2)cnn1-c1cccc(Cl)c1	TDP43 rescue 16µM
COc1ccc(C2Nc3ccccc3C(=O)N2Cc2ccccc2)cc1COc1ccc(NC(C)=O)cc1 (configuration not stated)	FUS yeast rescue 16µM (no result: Akt phos inh, aSyn yeast inh, TDP43 rescue, Abeta rescue)
Oc1ccc(-c2csc(Nc3ccccn3)n2)cc1	TDP43 rescue inconclusive
CCSc1ncc(Cl)c(C(=O)Nc2ccc(S(=O)(=O)Nc3nccc(C)n3)cc2)n1	none (no result: Akt phos inh, aSyn yeast inh)
Fc1ccc(Nc2nnc(C(F)(F)F)s2)cc1	TDP43 rescue 12.6µM
COc1cc(OC)c(C(=O)C=Cc2ccc(OC)c(OC)c2)c(OC)c1	none
CCOC(=O)c1c(NC(=O)c2nc(S(C)(=O)=O)ncc2Cl)sc(C(C)=O)c1C	none (no result: Akt phos inh, aSyn yeast inh)
Cc1cccc(-n2c(Cc3ccccc3)nnc2SCC(=O)N2CCOCC2)c1	none
O=C(NC(=S)NCc1ccc2c(c1)OCO2)c1ccccc1	TDP43 rescue 16µM, Abeta rescue inconclusive
N/C(=N\OC(=O)Cc1cccs1)c1cccc([N+](=O)[O-])c1	TDP43 rescue 11µM
Cc1ccc2onc(CC(=O)N3CCN(c4cccc(Cl)c4)CC3)c2c1	TDP43 rescue 20µM, FUS yeast rescue inconclusive (no result: Akt phos inh, aSyn yeast inh)
O=C(CSc1ccc(Cl)cc1)N1CCC(c2nc3ccccc3s2)CC1	aSyn yeast inh inconclusive, TDP43 rescue 25.1µM
COc1cc(C(=O)NCc2ccc3c(c2)CCN3C(=O)c2ccc(Cl)cc2)cc(OC)c1OC	none (no result: Akt phos inh, aSyn yeast inh)
COc1ccc(OC)c(C(=O)c2ccc([N+](=O)[O-])cc2)c1	none
COc1ccc(Nc2nc3ccccc3nc2C)cc1	none
CCOC(=O)c1sc(NC(=O)c2ccc(OC)cc2)nc1C	none
CCc1ccc(NC(=O)Cn2c(=O)c(CNc3ccccc3)cc3cc(OC)c(OC)cc32)cc1	none (no result: Akt phos inh, aSyn yeast inh)
O=C(NCC(c1cccnc1)N1CCN(Cc2ccccc2)CC1)C(=O)Nc1cccc(F)c1 (configuration not stated)	none (no result: Akt phos inh, aSyn yeast inh)
O=C(NCC1CCCO1)c1cc2c([nH]c3ccccc32)c(-c2cccc(Cl)c2)n1 (configuration not stated)	TDP43 rescue 20µM, FUS yeast rescue inconclusive
O=C(/C=C/c1ccccc1)Nc1cccnc1Cl	TDP43 rescue 7.9µM
C#CCOCCOCCOCCNc1nc(N2CCN(C(=O)CCCCCCCCCCNC(=O)[C@@H](CCSC)n3cc(CCO)nn3)CC2)nc(N2CCN(C(=O)CCCCCCCCCCNC(=O)[C@H](CCC(=O)O)n3cc(CCCCCN)nn3)CC2)n1	FUS yeast rescue 11.2µM
CCCN1CNc2c(c(=O)[nH]c(=S)n2CCc2ccccc2OC)C1	none (no result: Akt phos inh, TDP43 rescue, Abeta rescue, FUS yeast rescue)
COc1cc(NC(=O)CSc2cc(=O)n(C)c3ccccc23)cc(OC)c1OC	none (no result: Akt phos inh, aSyn yeast inh)
O=c1oc2cc(O)ccc2cc1-c1ccccc1	TDP43 rescue 16µM (no result: Abeta rescue)
CCS(=O)(=O)n1nc(-c2ccco2)nc1SC	none
c1ccc(-c2cnc(-c3ccccn3)nn2)cc1	TDP43 rescue 22.4µM
CCCCCn1c(=O)c2ccccc2n2c(CCl)nnc12	TDP43 rescue 16µM
COc1ccccc1CNC(=O)c1ccc2c(c1)sc1nc(-c3ccc(F)cc3)cn12	none (no result: Akt phos inh, aSyn yeast inh)
CC(C)N(C(=O)[C@H]1C[C@H](CC(=O)NCc2ccco2)C(=O)N2CCc3c([nH]c4ccc(Cl)cc34)[C@]12C)C(C)C	TDP43 rescue 35µM, FUS yeast rescue inconclusive
c1ccc(-c2nn(Cc3ncco3)c3ccccc23)cc1	none (no result: Akt phos inh, aSyn yeast inh, TDP43 rescue, Abeta rescue)
c1nc(N2CCC3(CC2)OCCO3)c2c3c(sc2n1)CCCC3	TDP43 rescue 22µM

Screening results from PubChem BioAssay.
